Shown are actives, neighbours in structure and some others; about 1.2% of the full set was active somewhere.
GSH fluor: compound fluorescence on glutathione beads, profiling panel, artefact control, biophysical, 488/530 nm, flow cytometry | fluorescence (KMESF) at 10 µM | GSH beads flow cytometry, compound fluorescence 488/530 nm; hits give high values | 0.25% of 190,000 active; in the data active = fluorescence above about 89;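 also: glutathione beads carrying GST-tagged Bcl family fusion proteins plus one bare bead set; values are compound well signal with DMSO vehicle wells as background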
Avidin bead fluor: green autofluorescence of compounds with avidin beads – biophysical, 488/530 nm, flow cytometry, artefact control, profiling panel; compound fluorescence 488/530 nm; hits give high values; fluorescence (KMESF) at 10 µM; 0.38% of 220,000 active; AID 1775, 2009; in the data active = fluorescence above about 47
RGS16-Gao HTS: modulators of RGS16 binding to Galphao, primary screen, biochemical, human proteins, multiplexed bead flow cytometry; 0.38% of 220,000 active; binding response (% of control), % at 10 µM; bead-based flow cytometry RGS16-Galphao binding, fluorescence; actives lie on both sides; AID 1441, 2008;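 also: Galphao activated by GDP with aluminum fluoride before binding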
RGS7-Gao: RGS7-Galphao binding modulators, primary screen, biochemical, multiplexed bead flow cytometry; binding response (% of control), % at 10 µM; AID 1439, 2008; actives lie on both sides; 0.35% of 220,000 active; Guanine nucleotide-binding protein G(o) subunit alpha (Homo sapiens), P09471; in the data active = binding response below about 49% or above about 150%; inconclusive = no clear call, values can overlap the other calls; inactive = in between;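 also: fluorescent Galphao held in activated GDP-AlF4 state binding bead-coupled RGS7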
Target sequence (P09471 whole entry, looked up): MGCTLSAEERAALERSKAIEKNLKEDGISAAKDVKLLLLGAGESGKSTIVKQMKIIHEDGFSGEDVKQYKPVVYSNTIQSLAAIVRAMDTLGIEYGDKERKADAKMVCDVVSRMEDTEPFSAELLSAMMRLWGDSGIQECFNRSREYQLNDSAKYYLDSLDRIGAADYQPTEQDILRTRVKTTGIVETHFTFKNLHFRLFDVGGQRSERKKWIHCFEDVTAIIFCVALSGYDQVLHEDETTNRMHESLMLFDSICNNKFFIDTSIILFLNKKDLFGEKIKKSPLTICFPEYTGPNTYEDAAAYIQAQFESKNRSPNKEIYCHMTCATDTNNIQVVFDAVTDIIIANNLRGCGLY
RGS4-Gao reg: modulators of RGS4 binding to Galphao, primary screen, biochemical, multiplexed bead flow cytometry. actives lie on both sides. binding response (% of control), % at 10 µM. 0.33% of 220,000 active; in the data active = binding response below about 49% or above about 150%; inactive = in between;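 also: fluorescent Galphao activated with aluminum fluoride binding bead-coupled RGS4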
RGS8-Gao: RGS8-Galphao binding modulators, primary screen, biochemical, multiplexed bead flow cytometry; Guanine nucleotide-binding protein G(o) subunit alpha (Homo sapiens), P09471; 0.34% of 220,000 active; actives lie on both sides; response (percent of control binding), % at 10 µM; in the data active = response below about 60% or above about 140%; inactive = in between;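 also: Galphao activated as the GDP aluminium fluoride complex binding bead-coupled RGS8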
RGS-Gao: modulators of RGS–Galpha-o binding, primary screen, biochemical, multiplexed beads, flow cytometry, RGS4/7/8/16/19; shares compounds with RGS16-Gao HTS; multiplexed bead flow cytometry; RGS4–Galpha-o binding response, % at 10 µM; 99% of 1,600 active; AID 1504, 2009;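 also: fluorescently labeled Galpha-o bound to GDP with aluminium fluoride binding biotinylated RGS beads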
Target sequence (P09471 whole entry, looked up): as above
Target sequence (P49798 whole entry, looked up): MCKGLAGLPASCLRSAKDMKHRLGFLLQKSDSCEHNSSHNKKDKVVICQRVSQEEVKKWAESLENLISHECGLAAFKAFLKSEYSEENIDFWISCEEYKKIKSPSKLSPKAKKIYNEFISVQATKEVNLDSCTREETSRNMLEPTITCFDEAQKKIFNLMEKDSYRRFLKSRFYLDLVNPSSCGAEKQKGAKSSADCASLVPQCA
Biotin-avidin: disruption of biotin probe capture by avidin, counter-screen for RGS protein interaction modulators, biochemical, flow cytometry, bead-based; shares compounds with RGS16-Gao HTS; streptavidin beads, fluorescein-biotin binding; inhibition, % at 10 µM; AID 1783, 2009; 1,700 tested, under 10 active;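 active = inhibition above 50%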;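 also: median green fluorescence of gated singlet beads compared with DMSO control wells; 0% = DMSO wells and 100% = complete loss of bead fluorescence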
RGS8-Gao single: RGS8-Galphao binding modulators, confirmation, biochemical, multiplexed bead flow cytometry, single concentration; shares compounds with RGS16-Gao HTS; bead-based flow cytometry RGS8-Galphao binding, fluorescence; actives lie on both sides; binding response (% of control), % at 10 µM; 3% of 1,700 active; AID 1836, 2009; in the data active = binding response below about 72% or above about 130%; inactive = in between;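 also: Galphao activated as GDP AlF4 complex before binding bead RGS8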
RGS7-Gao single: RGS7-Galphao binding modulators, confirmation, biochemical, multiplexed bead flow cytometry, single concentration; shares compounds with RGS16-Gao HTS; bead-based flow cytometry RGS7-Galphao binding; actives lie on both sides; response (percent of control binding), % at 10 µM; 7.8% of 1,700 active; AID 1837, 2009; in the data active = response below about 75% or above about 130%; inactive = in between;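 also: fluorescent Galphao activated with GDP and aluminum fluoride binding bead-coupled RGS7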
RGS16-Gao single: modulators of RGS16-Galphao protein binding, confirmation, biochemical, single concentration, multiplexed bead flow cytometry. shares compounds with RGS16-Gao HTS. bead-based flow cytometry; actives lie on both sides. response (% of control binding), % at 10 µM. 4% of 1,700 active; in the data active = response below about 74% or above about 130%; inactive = in between;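 also: Galphao activated as the GDP aluminium fluoride complex binding bead-coupled RGS16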
RGS4-Gao single: modulators of RGS4-Galphao protein binding, confirmation, biochemical, single concentration, multiplexed bead flow cytometry. shares compounds with RGS16-Gao HTS. actives lie on both sides. binding response (% of control), % at 10 µM. 4% of 1,700 active; in the data active = binding response below about 74% or above about 130%; inactive = in between
RGS19-Gao single: regulators of RGS19-Galphao binding, confirmation, biochemical, single point, multiplexed bead flow cytometry. shares compounds with RGS16-Gao HTS. response (percent of control binding), % at 10 µM. AID 1841, 2009. bead-based flow cytometry RGS19-Galphao binding; actives lie on both sides. 5% of 1,700 active; in the data active = response below about 50% or above about 160%; inactive = in between;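 also: 100% = no compound control and 0% = blank background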
Starred values were filed as active, the others as inactive; ? = inconclusive; . = no result shown; [ ] = dose if it differs, or a comment. Unless noted, no rule for the calls is given here.

SMILES	GSH fluor	Avidin bead fluor	RGS16-Gao HTS	RGS7-Gao	RGS4-Gao reg	RGS8-Gao	RGS-Gao	Biotin-avidin	RGS8-Gao single	RGS7-Gao single	RGS16-Gao single	RGS4-Gao single	RGS19-Gao single
CC1CC(CCC(=O)NC(=S)Nc2ccc(Cl)cn2)C(=O)O1 (centres undefined)	17	10	112	103	105	103	.	.	.	.	.	.	.
COc1ccc(-n2c(C)cc(/C=C3/SC(=S)N(C)C3=O)c2C)cc1	24	-3	-2.3*	-5.5*	-20*	2.9*	.	3	99	104	98	98	103
COc1ccc(C(=O)Nc2cc(C(C)=O)c(C)oc2=O)cc1	15	9	101	?	100	101	.	.	.	.	.	.	.
Cc1ccc(S(=O)(=O)N2CCCCC2)cc1NC(=O)COC(=O)C1=COCCO1	67	9	102	99	101	100	.	.	.	.	.	.	.
CCC12CN3CCN(CC(C3)/C1=N\NC(=O)c1ccc(F)cc1)C2	13	6	38	43*	42*	55*	.	-1	99	99	98	98	97
Cc1cccc(OCc2nnc(SCc3cc(=O)[nH]c4ccccc34)n2-c2ccccc2)c1	11	6	69	103	101	97	.	.	.	.	.	.	.
O=C(c1cc(-c2cccnc2)nc2ccccc12)N1CCCc2ccccc21	10	3	13*	94	96	87	96*	1	103	104	104	105	109
NC(=O)c1ccc(NC(=O)CN2CCN(c3ccc(Cl)cc3)CC2)cc1	13	11	29	34*	38*	36*	.	0	103	102	103	104	109
C[C@H](NC(=O)c1nc[nH]c1C(=O)NCc1ccccc1)C(=O)OC(C)(C)C	20	1	34	26*	39*	42*	.	0	103	96	99	96	99
O=C(Cc1ccccc1[N+](=O)[O-])NCc1ccc(Cl)cc1Cl	10	6	91	103	102	98	.	.	.	.	.	.	.
CCN(CC)c1ccc(N=Cc2ccc([N+](=O)[O-])o2)cc1	8	2	20*	56	69	71	69*	-1	93	76	91	85	86
Cc1cccc2[nH]c(CN(C)C(=O)CC3C(=O)NCCN3CC(C)(C)C)nc12 (centres undefined)	10	8	105	106	105	105	.	.	.	.	.	.	.
CC(=O)CC1=NC(C)(C)Cc2ccccc21	14	2	16*	24*	29*	18*	.	-2	102	109	104	104	100
O=C(O)/C=C/C(=O)NNC(=O)c1cccc(Br)c1	10	3	95	90	91	96	.	.	.	.	.	.	.
CCN(CC)S(=O)(=O)c1cccc(-c2nnc(SCCOc3ccccc3C)o2)c1	33	.	211*[activator]	153*[activator]	177*[activator]	.	.	1	101	104	102	103	109
CCCCCCc1cc2cc(-c3nnc(-c4ccccc4O)o3)c(=O)oc2cc1O	26	26	111	109	111	100	.	.	.	.	.	.	.
Nc1nc(SCC(=O)Nc2ccccc2)[nH]c(=O)c1-c1ccccc1	36	.	.	.	.	.	.	0	98	96	101	99	106
CCN1/C(=C/C=C/c2oc3ccc4ccccc4c3[n+]2CC)Oc2ccc3ccccc3c21	205*	59*	369*[activator]	616*[activator]	539*[activator]	126	.	-1	127*[activator]	526*[activator]	264*[activator]	431*[activator]	458*[activator]
COc1cc(C(=O)NNC(=O)c2ccc(NC(C)=O)cc2)cc(OC)c1OC	8	1	11*	17*	23*	14*	.	-1	107	210*[activator]	132*[activator]	165*[activator]	255*[activator]
CCCCOc1ccc(C2=NNC(=O)CC2)cc1	13	11	103	100	100	98	.	.	.	.	.	.	.
Cn1c(CO)cnc1-c1ccccc1	.	6	150	?	151*[activator]	132	.	0	100	99	97	102	99
Cc1ccc(NC(=S)N/N=C2/CCCCc3ccccc32)cc1	.	9	102	?	106	99	.	.	.	.	.	.	.
COc1ccc(OC)c(/C=C2\SC(=S)N(Cc3cccnc3)C2=O)c1	9	5	14*	88	89	84	89*	-1	108	112	103	103	105
CC1CCC2(CC1)NC(CO)(CO)CO2 (centres undefined)	22	15	70	97	98	94	.	.	.	.	.	.	.
COc1ccc(NC2(c3ccccc3)OC(=O)c3ccccc32)cc1 (centres undefined)	14	.	.	.	.	.	.	0	105	104	105	104	111
